Only some compounds are listed: those with a hit (about 11% of all), similar ones and a draw of the others.
HPGD inh: qHTS Assay for Inhibitors of HPGD (15-Hydroxyprostaglandin Dehydrogenase) | 15-hydroxyprostaglandin dehydrogenase [NAD(+)] (Homo sapiens), P15428 | purified HPGD, NADH fluorescence kinetic, PGE2 substrate | Potency, µM, inactives show at the top dose activity change, negative = inhibition, actives largely listed as inhibitors | 4.3% of 150,000 active | AID 894, 2007; also: potency is read from the fitted curve at half-maximal effect
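NADH formation kinetics: reaction with 30 uM PGE2 and 1 mM NAD+ (final), 20 nM enzyme, Tris-HCl pH 8 with Tween 20, after 15 min compound preincubation at room temperature. Fluorescence change, last versus first of five reads.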
IMPase cell inh: qHTS Assay for Identifying the Cell-Membrane Permeable IMPase Inhibitors; inhibition (IP1 accumulation), % at 46.1 µM; AID 901, 2007; 120,000 tested, under 10 active; Inositol monophosphatase 1 (Rattus norvegicus), P97697; CHO-M1 cells, IP1 accumulation, HTRF TR-FRET ratio; active = well fitted curve in the direction sought with a large enough effect in the signal ratio, not every such curve was filed as active; inconclusive = small, poorly fitted or top-dose-only effect, or a change in a side signal; inactive = no such curve, though single readings can be large or run the other way; the % refers to the signal ratio;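 also: cells stimulated with carbachol in lithium chloride buffer; plate controls were DMSO basal wells for no effect and reference inhibitor wells for full effect; higher means more IMPase inhibition seen as more IP1 and lower FRET ratio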
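The IP-One HTRF competitive assay in carbachol-stimulated CHO-M1 cells quantifies cellular IP1. Compounds spanned up to 46 uM final, and activity is expressed as AC50 from concentration-response fits of the ratio and donor data.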
IMPase Li inh: qHTS Assay for Identifying the Cell-Membrane Permeable IMPase Inhibitors: Potentiation with Lithium; CHO-M1 cells, IP1 TR-FRET (IP-One), carbachol + lithium; Potency, µM (doses to about 59.4 µM), inactives show top-dose activity, negative = IMPase inhibition, usual class: inhibitors; 0.35% of 210,000 active; active = well fitted inhibition curve with a large enough effect; inconclusive = small, poorly fitted or top-dose-only effect; inactive = no such curve, though single readings can be large or run the other way;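 also: IP1 builds up when IMPase is blocked and the TR-FRET signal falls; potency is read from the fitted curve at half-maximal effect; plate controls were basal vehicle for no effect and high inhibitor control for full effect; nearly all actives have a fitted effect of over 50% in size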
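Steps: plate 2000 CHO-M1 cells per well and culture 16–30 h; add compound and lithium; incubate 30 min, 37C; add d2-IP1 tracer and Eu cryptate anti-IP1 antibody in lysis buffer; read after 10 min at room temperature.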
ALDH1A1 inh: qHTS Assay for Inhibitors of Aldehyde Dehydrogenase 1 (ALDH1A1); Purified ALDH1A1, NADH fluorescence, propionaldehyde substrate; Potency, µM (top dose mostly 75.3 µM), inactives show at the top dose activity, negative = inhibition, hits mostly inhibitors; Aldehyde dehydrogenase 1A1 (Homo sapiens), P00352; 7.3% of 220,000 active;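 also: potency is read from the fitted curve at half-maximal effect; plate controls were no enzyme wells and a reference inhibitor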
Target sequence (P00352 whole entry, looked up): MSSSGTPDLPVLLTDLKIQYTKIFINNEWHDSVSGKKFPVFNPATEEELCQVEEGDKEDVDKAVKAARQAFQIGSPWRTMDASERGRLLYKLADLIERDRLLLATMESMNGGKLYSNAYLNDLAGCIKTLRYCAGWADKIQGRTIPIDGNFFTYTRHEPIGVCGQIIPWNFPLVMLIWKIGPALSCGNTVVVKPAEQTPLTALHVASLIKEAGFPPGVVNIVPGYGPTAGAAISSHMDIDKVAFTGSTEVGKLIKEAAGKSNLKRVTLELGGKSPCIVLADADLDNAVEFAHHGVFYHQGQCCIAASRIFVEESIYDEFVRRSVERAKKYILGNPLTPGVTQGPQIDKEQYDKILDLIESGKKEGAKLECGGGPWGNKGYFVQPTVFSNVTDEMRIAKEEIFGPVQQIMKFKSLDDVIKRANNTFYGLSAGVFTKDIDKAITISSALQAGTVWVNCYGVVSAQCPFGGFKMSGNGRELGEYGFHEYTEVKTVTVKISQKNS
PNC assembly inh: High Content Assay for Compounds that inhibit the Assembly of the Perinucleolar Compartment; PC3M PTB-GFP, PNC prevalence imaging, 16 h; active compounds read low; AID 2417, 2010; 3.1% of 140,000 active; activity change (PNC), negative = inhibition, % at 10 µM;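 active = readout at or below -70, meaning at least 70% loss of cells showing the perinucleolar compartment, a nuclear body marking cancer cells; inconclusive = readout between -30 and a set limit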;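 also: plate controls were DMSO wells for no effect and camptothecin positive control wells for full effect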
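Read-out is percentage of cells bearing a perinucleolar compartment, from automated 20x imaging of fixed, Hoechst-stained PC3M PTB-GFP cells. Cells were seeded 4 h, then exposed 16 h to compound (23 nl of library stock) in duplicate plates.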
* marks the source's active call; other numbers are inactive results; ? = inconclusive; . = no result shown; [ ] = dose if it differs, or a comment. Unless noted, calls follow the shape of the dose curve; as a rule, active = well fitted inhibition curve with a large enough effect (not every such curve was filed as active); inconclusive = small, poorly fitted or top-dose-only effect, or another doubt; inactive = no such curve, though single readings can be large or run the other way. Unless noted, % is scaled to controls: 0 for no effect and ±100 for the full control effect.

SMILES | HPGD inh | IMPase cell inh | IMPase Li inh | ALDH1A1 inh | PNC assembly inh
Cc1cc(C(=O)CN2CCCC2)c(C)n1-c1ccc(Cl)cc1 | . | . | 2% | -2% | .
O=C(Nc1ccccc1)N1CCC2(CC1)CCN(C(=O)c1csnn1)CC2 | -8% | . | 11% | -3% | .
CCN(CC)C(=O)c1cccc(-c2ccc(OC)cc2)c1 | 14µM* | 20 | 4%[38.3 µM] | 16% | 33
COC(=O)c1cn(CCOc2ccc(C)cc2)c2ccccc12 | -20% | 6 | 5%[38.3 µM] | 3% | -82*
CCNC(=S)NNC(=O)c1ccncc1 | . | . | 2% | -1% | .
O=C(CSc1ccc(-c2ccco2)nn1)N1CCCCCC1 | . | . | -4% | ? | .
CCOC(=O)C1CCCN(Cc2ccccc2F)C1 (centres undefined) | -5% | 3 | -3%[38.3 µM] | 11µM* | -89*
Cc1ccc(-c2n[nH]c(=S)n2/N=C/c2c(C)[nH]n(-c3ccccc3)c2=O)cc1 | . | . | 3% | -10% | .
Cc1cc(/C=C2\SC(=O)NC2=O)c(C)n1-c1ccc(N2CCOCC2)cc1 | . | . | . | -5% | .
Cc1cccc(NC(=O)CCc2ccc(C)o2)c1 | -20% | -6 | 8%[38.3 µM] | -10% | -80*
CCOC(=O)C1(Cc2cccc(F)c2)CCN(Cc2cnn(CC)c2C)CC1 | . | . | -1% | -14% | .
O=C(Nc1cc(S(=O)(=O)Nc2ccc(Cl)cc2)ccc1O)c1ccc(S(=O)(=O)N2CCCCCC2)cc1 | . | . | 18% | 3.2µM* | .
C=C(C)CSc1cc(C)c(C#N)c2nc3ccccc3n12 | ? | 1 | -26% | 22% | -93*
CCN(CC)Cc1c(O)ccc2c(C)c(CC(=O)OC)c(=O)oc12 | ? | -23 | 10µM* | ? | 1
O=[N+]([O-])c1cccc(/C=N/n2c(COc3ccccc3)n[nH]c2=S)c1 | 4µM* | 5 | 32%[38.3 µM] | ? | -3
O=C(c1csnn1)N1CCC2(CCCN(c3ccccc3)C2)CC1 | -8% | . | 1% | ? | .
Cc1cccc(C)c1OCCn1nc(C(=O)O)c2ccccc2c1=O | -20% | 2 | 6%[38.3 µM] | 1% | 38
CCCCc1cc2c(cn1)=C(OC(=O)C1CCCC1)C(C)(OC(=O)CC)C(=O)C=2 (centres undefined) | -3% | . | 7% | ? | .
COc1ccc(/C=C(\C#N)C(=O)OC2CCOC2=O)cc1 (centres undefined) | . | . | -7% | 18µM* | .
CCNc1ncc2nc(-c3cccs3)c(=O)n(Cc3cccs3)c2n1 | . | . | -7% | ? | .
Cc1oc(-c2cccc(C(F)(F)F)c2)nc1CN1CCOCC1 | . | . | 9% | ? | .
COc1ccc(C(=O)Nc2ccc3[nH]c(-c4cccc(OC)c4)cc(=O)c3c2)cc1 | -13% | . | -4% | -3% | -119*
Cc1cc(C)nc(Sc2nc(Cl)nc(N(c3ccccc3)c3ccccc3)n2)n1 | -23% | 12 | 25%[38.3 µM] | -10% | 33
CC(C)NC(=O)Nc1cccs1 | -15% | 4 | 0% | -2% | -100*
CC1(C)CC(N(Cc2cccs2)C(=O)c2ccco2)CCO1 (centres undefined) | -7% | 8 | 9%[38.3 µM] | 10µM* | ?
SMILES | HPGD inh | IMPase cell inh | IMPase Li inh | ALDH1A1 inh | PNC assembly inh
CC(C)COc1cccc(C(=O)NC(=S)NCc2cccnc2)c1 | . | -6 | . | ? | -1
CS(=O)(=O)c1ccc(C(=O)N2CCN(Cc3ccccc3)CC2)cc1 | . | . | -2% | 5% | .
N#CCCn1c(=O)c(-c2ccccc2)nc2cnc(Oc3ccccc3)nc21 | ? | . | 1% | ? | .
O=C1CCCC=C1[C@@H](O)C1CCCCC1 | . | . | . | 5%[13.5 µM] | .
O=C(Cc1n[nH]c(=O)c2ccccc12)OCC(=O)c1ccc2c(c1)OCCO2 | -22% | 5 | -7%[38.3 µM] | -11% | -102*
C=CCNC(=O)c1onc(CSc2ccc(C(C)C)cc2)c1C(=O)O | 14µM* | 2 | 6%[38.3 µM] | -11% | 80
CC(=O)N/C(=C/c1ccc2c(c1)OCO2)C(=O)NCC(=O)O | -12% | . | -3% | 0% | 5
Cc1cc(C)nc(SCc2nnc(SCc3ccccc3Cl)o2)n1 | ? | 4 | 6% | -4% | 23
O=C1C(Cl)=C(N2CCCCC2)C(=O)N1c1ccccc1 | 18µM* | 8 | 20%[38.3 µM] | ? | ?
Nc1nc(SC/C=C\c2ccccc2)c2[nH]cnc2n1 | -8% | . | 13% | 11%[13.5 µM] | .
CCNC(=S)NS(=O)(=O)c1ccc(C)cc1 | . | -7 | . | ? | -85*
COc1cc(OC)cc(-c2n[nH]c(=S)n2-c2ccc3c(c2)OCO3)c1 | 25µM* | . | -24% | 5% | -104*
C[C@H]1NC(=O)NC1=O | 4% | 4[20.6 µM] | -2% | 12%[20.9 µM] | .
O=C(CN1CCC(n2nnc3cc(C(F)(F)F)ccc32)CC1)NCc1cccs1 | 1% | 2 | 9% | 3% | ?
CC(C)Cn1cnc2c(c1=O)c1nc3ccccc3nc1n2Cc1ccc2c(c1)OCO2 | -18% | 4 | 21%[38.3 µM] | 0.79µM* | ?
CCOC(=O)c1c(-c2cccc([N+](=O)[O-])c2)csc1NC(=O)CCCOc1ccccc1OC | ? | -5 | 20% | 28µM* | 40
Cc1ccc(C)c(-n2c(CCC(=O)O)ccc2-c2ccc(Cl)cc2)c1 | . | -2 | . | . | .
CCOC(=O)c1c(C)nc2sc3c(c2c1-c1ccc(OC)cc1)NC(c1ccccc1)NC3=O (centres undefined) | 121% | -1 | ? | ? | -83*
NCCC[C@@H](CC(=O)N[C@@H]1CCNC[C@H]1C(=O)N[C@H](CC(=O)N[C@@H](CCC(=O)O)CC(=O)O)Cc1c[nH]c2ccccc12)NC(=O)C[C@H](Cc1c[nH]c2ccccc12)NC(=O)[C@@H]1CNCC[C@H]1N | -4% | . | 5% | -14% | .
